Source: PubChem BioAssay
Most compounds without a hit are left out; they make up all but 3% or so of the library.
TexasRed fluor = alters Texas Red total fluorescence, flagging assay interference; Potency, µM (series often up to 106 µM), inactives show top-dose fluorescence change, negative = quenching; TRb/SRC2 Texas Red total fluorescence interference; 0.29% of 280,000 active; active = well fitted curve in either direction with a large enough effect; inconclusive = small, poorly fitted or top-dose-only effect
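Human TRβ ligand-binding domain (0.6 uM) and Texas Red SRC2 peptide (20 nM) in Tris buffer with 1 uM T3 and 5% DMSO were incubated with pinned compound for 5 hr at ambient temperature. Total fluorescence was computed as S + 2P (555/632 nm).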
Tau fibril ThT = tau fibrillization inhibition (ThT binding) | P10636 | recombinant tau K18 P301L, heparin-induced fibrillization, ThT fluorescence | Potency, µM (highest dose often 57.4 µM), for the others: top-dose activity, negative = inhibition, most hits filed as inhibitors | 2.1% of 270,000 active; also: nearly all actives have a fitted effect of over 55% in size
Target sequence (P10636 561-689 P618L limits assumed): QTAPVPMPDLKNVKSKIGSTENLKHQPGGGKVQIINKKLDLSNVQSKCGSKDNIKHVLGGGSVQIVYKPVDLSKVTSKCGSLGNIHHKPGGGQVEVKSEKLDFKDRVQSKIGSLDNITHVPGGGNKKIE
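Tau K18 P301L fragment (15 uM unlabeled plus 0.24 uM Alexa 594-labeled) in 100 mM sodium acetate pH 7 with compound, fibrillization induced by 20 uM heparin for 6 hr at 37 C. Thioflavin T (30 uM) added, fluorescence read after 1 hr (ex 450, em 510 nm).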
TRb SRC2 PPI = disrupts binding of human TR beta to SRC2. 0.065% of 280,000 active. AID 1469. TRbeta-SRC2 peptide binding, fluorescence polarization; receptor liganded with 1 µM T3. Potency, µM (series often up to 106 µM), for inactives: at the highest dose activity change, negative = inhibition, hits mostly inhibitors. P10828;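 also: plate controls were bound peptide for no effect and peptide without receptor for full effect; nearly all actives have a fitted effect of over 50% in size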
Target sequence (P10828 whole entry, looked up): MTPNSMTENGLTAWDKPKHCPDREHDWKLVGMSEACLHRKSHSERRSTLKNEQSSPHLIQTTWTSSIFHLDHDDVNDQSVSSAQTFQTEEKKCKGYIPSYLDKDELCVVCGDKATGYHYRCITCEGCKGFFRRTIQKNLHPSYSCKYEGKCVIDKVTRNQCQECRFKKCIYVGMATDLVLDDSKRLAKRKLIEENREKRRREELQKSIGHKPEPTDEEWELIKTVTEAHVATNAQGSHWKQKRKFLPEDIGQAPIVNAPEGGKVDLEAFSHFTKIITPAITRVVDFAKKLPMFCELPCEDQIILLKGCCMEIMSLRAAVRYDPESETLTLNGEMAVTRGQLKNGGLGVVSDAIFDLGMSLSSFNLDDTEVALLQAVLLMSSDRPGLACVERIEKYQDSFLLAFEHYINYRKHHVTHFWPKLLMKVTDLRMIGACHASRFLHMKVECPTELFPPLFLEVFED
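Quantitative HTS by FP: 0.6 uM TRb LBD, 20 nM labeled SRC2 20-mer, 1 uM T3, 5% DMSO; 5 hr ambient incubation; % activity per concentration and potencies from concentration series.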
Tau FP inhib = blocks human tau fibril formation measured by polarization; P10636; K18 P301L tau heparin fibrillization, Alexa594 FP, 6 h; Potency, µM (doses to about 57.7 µM), for inactives: at the highest dose activity, negative = inhibition, actives largely listed as inhibitors; 0.39% of 280,000 active; also: nearly all actives have a fitted effect of over 55% in size
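Human tau K18 […] P301L fragment, 15 uM unlabeled plus 0.24 uM Alexa 594-labeled tau (final), with compound and 20 uM heparin in 100 mM sodium acetate pH 7; 6 hr at 37 C, then Alexa 594 FP read.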
Tau fluor counter = counter-screen for tau fibril formation inhibitors; tau K18 P301L (four-repeat tau fragment) Alexa594 fluorescence, heparin fibrillization; 0.93% of 280,000 active; AID 1463; Potency, µM (doses to about 57.7 µM), for the others: top-dose activity change, negative = decrease; also: nearly all actives have a fitted effect of over 55% in size
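Human K18 P301L tau (15 uM unlabeled plus 0.24 uM Alexa 594-labeled, final) in 100 mM sodium acetate pH 7 was mixed with compound and 20 uM heparin and incubated 6 hr at 37 C.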
* marks the source's active call; other numbers are inactive results; ? = inconclusive; . = no result given; ! = a repeat was not active; [ ] = remark or other dose. Unless noted, calls follow the shape of the dose curve; as a rule, active = well fitted curve in the direction sought with a large enough effect; inconclusive = small, poorly fitted or top-dose-only effect, or another doubt; inactive = no such curve, though single readings can be large; an effect the other way counts as inactive or inconclusive. Unless noted, % is scaled to controls: 0 for no effect and ±100 for the full control effect; potency is read from the fitted curve at half-maximal effect.

SMILES	TexasRed fluor	Tau fibril ThT	TRb SRC2 PPI	Tau FP inhib	Tau fluor counter
O=C(N=Nc1c(O)n(Cc2ccccc2)c2ccccc12)c1ccncc1	-14%	16µM*	-1%	1%	-11%
CCOC(=O)N/N=C1/C[C@@H](O)[C@@H](O)[C@@H]2[C@H]3C(=O)N(c4ccc(F)cc4F)C(=O)[C@@H]3CC[C@H]12	-1%[11.2 µM]	-1%[11.5 µM]	-1%[11.2 µM]	1%[11.6 µM]	-1%[11.6 µM]
Cc1ccc(-n2nnnc2C(Cl)c2nnnn2-c2ccc(C)cc2)cc1	0%	20µM*	-5%	?	-17%
Cc1ccc(C)c(NC(=O)c2cc(-c3cccnc3)nc3ccccc23)c1	-5%	-9%	1%	-3%	-7%
CCOC1=C/C(=C/c2c(N)n3nc(-c4ccccc4)sc3nc2=O)C=CC1=O	-10%	8.9µM*	1%	-5%	?
COc1ccc2c(c1)OCc1c-2oc2cc(OC)ccc12	0%	8.9µM*	4%	?	?
COc1cccc(C(c2sc3nc(-c4ccco4)nn3c2O)N2CCC(C)CC2)c1 (configuration not stated)	-1%	-13%	-12%	-10%	-11%
CCc1ccccc1NC(=O)CN1C(=O)c2cccnc2Oc2ccc(Cl)cc21	14µM*[quencher]	-6%	-6%	4%	-7%
COc1ccc(-c2nc(SCC(=O)Nc3ccc4c(c3)OCCO4)c(-c3ccc(F)cc3)[nH]2)cc1OC	-3%	-12%	4%	5%	6.3µM*[quencher]
Oc1c(C=C2N=c3ccccc3=N2)sc(=S)n1-c1ccc(F)cc1	?	?	-7%	2%	?
CCC(CC)C1C(C#N)=C(N)Oc2cc(C)oc(=O)c21 (configuration not stated)	1%	-9%	-12%	-2%	-7%
CCOC(=O)CC(O)(CC(=O)OCC)C(=O)OCC	0%[201 µM]	.	-3%[201 µM]	.	.
COc1ccc(Cn2cc(S(=O)(=O)c3ccc(C)cc3)c(=O)c3cc(F)ccc32)cc1	0%	-3%	-13%	-16%	-12%
CC(=O)NC1=C(NC2CCS(=O)(=O)C2)C(=O)c2ccccc2C1=O (configuration not stated)	1%	12%	14%	7%	8%
O=[N+]([O-])c1cc(Cl)c(O)c2ncccc12	-2%	13µM*	14%	-5%	-20%
COc1cccc(C(=O)Nc2ccc(S(=O)(=O)N(Cc3ccccc3)c3ccccc3)cc2)c1	2%	1%	-3%	10µM*	?
Cn1cccc1/C=C1\SC(=Nc2cccc(O)c2)NC1=O	-8%	7.1µM*	6%	11%	?
CCS(=O)(=O)N1CCC(C(=O)N2CCc3ccccc3C2)CC1	-5%	?	5%	?	16µM*[quencher]
Nc1cc(-c2ccc(OC(F)(F)F)cc2)nn1-c1ccc(Cl)c(Cl)c1	-6%	20µM*	-4%	?	13µM*[quencher]
COC(=O)[C@@H]1CC[C@H](C)[C@@H](c2ccc(C)cc2)N1C(=O)c1ccc(/C=N\OC[C@@H](O)[C@H]2O[C@H]3OC(C)(C)O[C@H]3[C@@H]2O)cc1	-4%[11.2 µM]	-4%[11.5 µM]	-2%[11.2 µM]	0%[11.6 µM]	-9%[11.6 µM]
OCC1OC([S-])[C@H](O)C(O)C1O.[Au+] (some centres not stated)	13µM*[quencher]	?	?	?	-27%
O=C(O)c1ccc(NCCc2ccc(Cl)cc2)c([N+](=O)[O-])c1	-1%	5.6µM*	3%	-1%	-16%
COc1ccc2c(c1)O[C@H](c1ccc3c(c1)OCO3)[C@@H](OC(=O)NCc1ccco1)C2=O	-1%	?	3%	-1%	-11%
CN1CCc2nc3sc(C(=O)Nc4ccccc4C(F)(F)F)c(N)c3cc2C1	-1%	?	0%	13%	?
CCOC(=O)c1sc(NC(C)=O)cc1C	1%	-4%	0%	-6%	-2%
SMILES	TexasRed fluor	Tau fibril ThT	TRb SRC2 PPI	Tau FP inhib	Tau fluor counter
COc1ccc(CC(C)NS(=O)(=O)c2ccc3c(c2)CCN3S(C)(=O)=O)cc1OC (configuration not stated)	7.1µM*[quencher]	1%	-5%	1%	-3%
CC(=O)NC(C(=O)O)C(C)(C)SN=O (configuration not stated)	0%	?	-11%	?	-20%
COc1ccc(-c2csc(NNC3=NCCCCC3)n2)cc1	-1%	25µM*	-3%	?	-22%
CC(=O)C(C(C)=O)C1(O)C(=O)c2ccccc2C1=O	-1%	2.8µM*	?	?	-10%
COc1cccc(NC(=O)c2c(C)oc3nc(C)nc(N4CCCC4)c23)c1	-3%	-10%	0%	3%	-15%
COCCNC(=O)CN1C(=O)c2cccnc2Sc2ccccc21	?	-10%	-4%	-17%	-14%
Cc1ccc(NC(=S)NCCSc2ccc(Cl)cc2)cc1	-8%	-10%	-2%	?	?
O=C1C2=C(Nc3ccccc3SC2c2c(F)cccc2Cl)c2ccccc21 (configuration not stated)	0%	?	-7%	?	?
COc1ccccc1OCCn1c(C(C)Oc2ccccc2)nc2ccccc21 (configuration not stated)	-73%	?	-19%	-2%	-25%
Cc1ccc(S(=O)(=O)N[C@H]2COC(=O)[C@@H](C)COC(=O)[C@H](C)NC(=O)C/C=C\[C@H]2C)cc1	1%[11.2 µM]	2%[11.5 µM]	4%[11.2 µM]	7%[11.6 µM]	1%[11.6 µM]
COc1ccc(CNC(=O)C(C#N)c2nc3ccccc3nc2N2CCCC2)cc1 (configuration not stated)	-7%	-2%	2%	-13%	-29%
CN1/C(=C\P(=O)(N(C)C)N(C)C)C(C)(C)c2ccccc21	?	32µM*	26%	?	?
Oc1ccc(/C=N/n2c3ccccc3c3ccccc32)cc1	-1%	35µM*	-7%	?	14µM*[quencher]
N[C@H](Cc1ccc(O)c(O)c1)C(=O)O	28µM*![quencher]	16µM*	0%	?	-8%
COc1cc(C)c2c(c1C=O)Oc1c(c(C)c(O)c3c1C(O)OC3=O)OC2=O (configuration not stated)	?	14µM*	?	25µM*	?
Cc1ccc2onc(CC(=O)N3CCN(c4cc(Cl)ccc4C)CC3)c2c1	?	-16%	-27%	?	-7%
Cc1cccc(NC(=O)CSc2ncc(-c3ccc(Br)cc3)[nH]2)c1	0%	-4%	6%	?	?
CC(=O)Nc1sc(N/N=C\c2ccccc2Cl)nc1-c1cccs1	-7%	10%	-3%	1%	4%
COc1cccc(Nc2ncnc3c2cnn3-c2cccc(C)c2)c1	-3%	-3%	-19%	?	?
CCCCN(CCCC)CCCCCCN(CCCC)CCCC	3%[201 µM]	.	0%[201 µM]	.	.
O=C(Nc1ccc(Oc2ccc3c(c2)C(=O)N(c2ccc(O)cc2)C3=O)cc1)c1cccs1	-3%	1%	3%	14µM*	2%
